Results: PubChem BioAssay AID2551 (National Center for Advancing Translational Sciences (NCATS), 2010)
Screen size: about 310,000 compounds; about 17,000 (5.5%) were called active. Not shown: some 11% with an inconclusive outcome. Calls follow the shape of the dose curve; as a rule, active = well fitted inhibition curve with a large enough effect; inconclusive = small, poorly fitted or top-dose-only effect, or effect the other way; inactive = no such curve, though single readings can be large or run the other way. Only a selection was taken, and actives are over-represented in it overall.

target: Nuclear receptor ROR-gamma (Mus musculus) (UniProt P51450); test: qHTS for inhibitors of ROR gamma transcriptional activity; conditions: Drosophila S2 Gal4-RORgamma UAS-luciferase reporter, 20 h; series mostly up to 53.6 µM; activity change, negative = inhibition: at the top concentration; also: nearly all actives have a fitted effect of over 60% in size
Procedure, shortened: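 Schneider cells (Drosophila), stable Gal4 DBD–ROR gamma + UAS-luc; 1 hr cmpd preincubation; Cu2+ induction 700 uM final; 20 hr ambient; luminescence.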
% is scaled to controls: 0 for no effect and ±100 for the full control effect; potency is read from the fitted curve at half-maximal effect.

Chain of Nuclear receptor ROR-gamma (Mus musculus) (P51450 whole entry, looked up, the tested form may be a part): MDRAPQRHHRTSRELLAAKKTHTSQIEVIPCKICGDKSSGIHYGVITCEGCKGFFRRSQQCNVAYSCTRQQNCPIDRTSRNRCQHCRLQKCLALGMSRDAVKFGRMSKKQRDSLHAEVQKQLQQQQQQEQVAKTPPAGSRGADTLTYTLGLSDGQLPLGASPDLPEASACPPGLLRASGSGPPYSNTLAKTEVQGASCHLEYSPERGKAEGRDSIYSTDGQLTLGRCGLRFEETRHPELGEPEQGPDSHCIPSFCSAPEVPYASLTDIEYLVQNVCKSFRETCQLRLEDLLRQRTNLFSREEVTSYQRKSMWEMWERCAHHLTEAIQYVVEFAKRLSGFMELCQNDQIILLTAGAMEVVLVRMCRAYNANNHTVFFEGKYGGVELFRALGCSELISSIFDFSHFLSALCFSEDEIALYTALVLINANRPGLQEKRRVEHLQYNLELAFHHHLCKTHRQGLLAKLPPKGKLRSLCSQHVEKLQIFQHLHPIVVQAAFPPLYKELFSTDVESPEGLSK

Activity change, negative = inhibition, inactive:
CC(C)C[C@H](NC(=O)C1CCC(CNC(=O)[C@@H]2CCCN2C(=O)OC(C)(C)C)CC1)C(=O)O (stereo partly specified) -27.2%
COc1ccc(N(CC(=O)Nc2cc(OC)cc(OC)c2)S(=O)(=O)c2c(C)n[nH]c2C)cc1 -11.3%
Cc1c(C(=O)N2CCCC2)c(S(=O)(=O)NCC(C)c2ccccc2)c(C)n1C (stereo unspecified) 4.91%
Cc1nc2ccccc2cc1OCc1ccc(F)cc1 9.31%
Cc1ccccc1N1CCN(S(=O)(=O)c2ccc3ccccc3c2)CC1 -16.6%
CCOc1ccc2[nH]c(C(=O)N/N=C/c3cccc(OC)c3OC)cc2c1 -15.4%
Cc1cc(CN(C)C(=O)c2cc(COc3ccc(C)c(C)c3)on2)n[nH]1 -24%
Fc1cc(Br)ccc1NC(=S)Nc1cccnc1 -9.91%
Cc1ccc(-n2ncc(C(=O)NC3CC3)c2C2CCN(C(=O)OC(C)(C)C)CC2)c(C)c1 0.982%
C=CCNC(=S)NNC(=O)c1cc(Cl)ccc1OC 27.5%
O=C(CCSc1ccccc1)NCCSc1ccccn1 24.1%
CC1(C)Oc2ccc3ccc(=O)oc3c2/C(=N/O)C1=O -6.38%
COc1cc(/C=C(\C#N)c2nc3ccccc3[nH]2)ccc1O 15.4%
O=C(/C=C/c1ccccc1[N+](=O)[O-])NCC1CCCO1 (stereo unspecified) 16.2% [at 10 µM]
COc1ccccc1CNC(=O)c1ccc(CS(=O)(=O)c2ccccc2)o1 28.3%
Cc1cccc(N(C(=O)c2sc(C)nc2C)C(C(=O)NCC2CCCO2)c2ccccc2)c1 (stereo unspecified) -0.663%
O=C(Cc1ccc(Cl)c(Cl)c1)Nc1ccc(SC(F)F)cc1 26.4%
CCOc1ccc(-n2c(SCC(=O)Nc3ccc(OC)cc3)nc3sc4c(c3c2=O)CCN(C)C4)cc1 11.9%
CCOC(=O)N1CCN(S(=O)(=O)N2CCCC(C(=O)NCCCN3CCC(C)CC3)C2)CC1 (stereo unspecified) -6.51%
Nc1ncc(CN2CCCC(C(=O)Nc3ccc(-c4ccco4)cc3)C2)cn1 (stereo unspecified) -10.1%
COc1ccc(C(=O)NC2CC2)cc1OC1CCN(Cc2cnn(C)c2)CC1 -7.77%
O=C(N/N=C/c1cccnc1)c1ccc(NC(=O)c2ccc(F)cc2)cc1 -2.69%
O=C(O)CC/C(=C\c1cc2c(cc1Br)OCO2)c1nc2ccccc2s1 6.58%
O=C(c1c(F)cccc1Cl)N1CCN(c2ccccn2)CC1 -15.7%
CCOC(=O)C1Cn2c(nc3c(c2=O)C(C)(CC)Cc2ccccc2-3)S1 (stereo unspecified) 4.88%
COc1ccc(CNC(=O)/C(C#N)=C/c2cccc(OC)c2OC)cc1 -22.3%
CCOC(=O)C1CN(S(=O)(=O)c2ccc(OC)cc2)c2cc(Cl)ccc2O1 (stereo unspecified) -1.61%
COc1ccc(C(=O)NCc2nnc(SCC(=O)NC3=NCCS3)n2C)cc1 0.365%
CC(Oc1cc2oc(=O)c3c(c2cc1Cl)CCCC3)C(=O)NCc1ccncc1 (stereo unspecified) -13%

Potency, active:
CCNC(=O)CCc1nc(-c2ccc(C(C)(C)C)cc2)no1 0.0447 µM
COC(=O)c1sc(-c2ccc(C(C)(C)C)cc2)cc1NC(=O)/C=C/C(=O)O 12.6 µM
COc1ccc(-c2cn(-c3ccc(OC)cc3)c(=S)[nH]2)cc1 0.398 µM
S=c1[nH]c(-c2cccs2)cn1-c1ccccc1 5.01 µM
COc1cccc(C2c3[nH]c4ccccc4c3CCN2Cc2cccc(C)n2)c1 (stereo unspecified) 12.6 µM
COc1cc(/C=C2/C(=O)ON=C2C)ccc1OCc1ccccc1F 10 µM
CCCN(CC1COc2ccccc2O1)C(=S)Nc1ccc(C)cc1 (stereo unspecified) 15.8 µM
